Screening data as filed in PubChem.
aSyn 5UTR act: Activators via SNCA 5'UTR binding, MLPCN | activity score, % (tested at 7.5 µM), hits read low | AID 1814 | 300,000 tested, 7.1% active | alpha-synuclein 5'UTR reporter, activators screen; in the data active means activity score below about -60%
Each line names hits and unclear results; the compound was inactive in the other large screens. These entries were drawn from the full list.

CC(C)(C)NC(=O)Nc1ccc(Br)cc1	aSyn 5UTR act -138
Cc1ccc(NC(=O)c2ccc3nc[nH]c3c2)c(O)c1	aSyn 5UTR act -99
Cc1ccc(N/N=C(\C#N)C(=N)N2CCOCC2)cc1	aSyn 5UTR act -140.7
O=[N+]([O-])c1ccc2nc(N3CCCC3)sc2c1	aSyn 5UTR act -121
O=C(NC1CCCC1)c1cc(-c2ccc(Cl)cc2Cl)on1	aSyn 5UTR act -122
c1ccc(COc2ccc(Nc3ncnc4nc[nH]c34)cc2)cc1	aSyn 5UTR act -85
COC(=O)Cn1c(SCc2ccccc2)nc2ccccc21	aSyn 5UTR act -166.2
O=C(C1CCCN(c2ncnc3c2nc2n3CCCCC2)C1)N1CCN(c2ccccc2)CC1 (stereo unspecified)	aSyn 5UTR act -148.2
COC1=C(Nc2ccccc2)C(=O)c2ccccc2C1=O	aSyn 5UTR act -73.4
CCc1ccc(NC(=O)NCCCN2CCCC2=O)cc1	aSyn 5UTR act -65.2
COc1ccc(O)c(-c2cc(-c3ccc(F)cc3)n[nH]2)c1	aSyn 5UTR act -121
Cc1ccc(NC(=O)c2ccc(N/N=C/c3cccc(O)c3)c([N+](=O)[O-])c2)cc1	none
Cc1cc2n(n1)SC(Nc1cccc3ccccc13)N2 (stereo unspecified)	aSyn 5UTR act -93.9
Cn1c(NCc2ccccc2Cl)nc2ccccc21	aSyn 5UTR act -163.8
Clc1ccc(SCc2cn3ccsc3n2)cc1	aSyn 5UTR act -236.1
Cc1ccc(/C=C/C(=O)c2cc(Br)ccc2OC(=O)c2ccco2)cc1	aSyn 5UTR act -94
Cc1ccc(Nc2cc(C)nc(-c3ccccc3)n2)cc1	aSyn 5UTR act -124
CC1(C)Nc2ccccc2C(=O)N1c1ccc(Br)cc1	aSyn 5UTR act -84
N/C(=N\C(=S)Nc1ccccc1)c1ccccc1	aSyn 5UTR act -170
CCOc1ccc2nc(SCc3ccccc3C#N)sc2c1	aSyn 5UTR act -220
CCOC(=O)CN1C(=O)S/C(=C/c2ccc3c(c2)n(C)c(=O)n3C)C1=O	aSyn 5UTR act -154.8
Fc1ccc(-c2ncc3ccccn23)cc1	aSyn 5UTR act -100.7
Cc1cccc(-n2c(C)cc(C=C3C(=O)c4ccccc4C3=O)c2C)c1	aSyn 5UTR act -91
O=C(Nc1ccc(Cl)cc1Cl)c1ccc2ncsc2c1	aSyn 5UTR act -177
Cc1ccc(NP(=O)(c2ccc(N(C)C)cc2NC(=O)c2cccs2)N2CCOCC2)cc1 (stereo unspecified)	aSyn 5UTR act -91.3
Clc1ccc(/C=N/NC(=Nc2ccccc2)c2ccccn2)c(Cl)c1	aSyn 5UTR act -82
Cc1cc(NC(=O)C2CCCCC2)ncc1NC(=O)c1ccccn1	aSyn 5UTR act -73
Cn1ncc2c(Nc3ccc4ccccc4c3)ncnc21	aSyn 5UTR act -164
CC(=O)Nc1cccc(-n2nnc(SCC(=O)c3ccccc3)n2)c1	aSyn 5UTR act -121
COc1ccc(N2C(=O)c3ccccc3NC23CCCCC3)cc1	aSyn 5UTR act -75.6
Cc1cccnc1NC(=S)NCCc1ccccc1	aSyn 5UTR act -155
CS/C(N)=N/C(=S)Nc1cccc(Cl)c1	aSyn 5UTR act -142.8
O=C(CSc1nnc(NC(=O)c2ccc(F)cc2F)s1)NC1CC1	aSyn 5UTR act -69
Cc1cnc(C(=O)Nc2nnc(C3CC3)s2)cn1	aSyn 5UTR act -97.2
Cc1cccc(/C(N)=N/OC(=O)c2cccs2)c1	aSyn 5UTR act -106
Cc1ccn2c(NCc3ccccc3)c(-c3cccs3)nc2c1	aSyn 5UTR act -100
COc1cc(/C=C2\SC(=S)N(CCC(=O)NC3CCCC3)C2=O)cc(OC)c1OC	aSyn 5UTR act -70.6
CCOc1ccc(OCc2ccc(C(=O)N(CC)CC)cc2)cc1	aSyn 5UTR act -155
CO/N=C/C(C#N)=C/c1ccc(OC)cc1	aSyn 5UTR act -81.1
O=C(Nc1ccncc1)c1cc2ccccc2cc1O	aSyn 5UTR act -79
Cc1ccccc1C(=O)N/N=C/c1ccsc1C	aSyn 5UTR act -147.5
c1ccc(CSc2nnc(NC3=NCCCCC3)s2)cc1	aSyn 5UTR act -88.8
Cc1ccc(NC(=O)N2CCCCCC2)cc1	aSyn 5UTR act -74
CCn1c(=S)[nH]c2scc(-c3cccs3)c2c1=O	aSyn 5UTR act -72.3
Fc1ccc(/C=N/Nc2nc3ccccc3[nH]2)cc1F	aSyn 5UTR act -159
CCOC(=O)c1ccc(-c2ccc(/C=N/NC(=O)CN(c3ccccc3Br)S(C)(=O)=O)o2)cc1	aSyn 5UTR act -140
Fc1cccc(CSc2nnc3c(n2)[nH]c2ccccc23)c1	aSyn 5UTR act -142
Cn1c(-c2ccccc2)cnc1NCc1cc(Cl)ccc1O	aSyn 5UTR act -66.5
O=C(CSCc1ccco1)c1cccs1	aSyn 5UTR act -174.0
C=CCNC(=O)C1CC(=O)N(c2ccc(OCc3ccc(F)cc3)cc2)C1 (stereo unspecified)	aSyn 5UTR act -95
O=c1c2ccccc2nnn1-c1ccc(Br)cc1	aSyn 5UTR act -169
S=C(NCc1ccco1)Nc1cc(-c2ccccc2)[nH]n1	aSyn 5UTR act -68.3
O=C(O)c1c(-c2ccc(Cl)cc2)cn2ccccc12	aSyn 5UTR act -167
O=C(Nc1ccc(CN2CCCCC2)cc1)c1ccc(Br)o1	aSyn 5UTR act -76
COc1ccc(O)c(C(=O)c2cnn(-c3ccccn3)c2)c1	aSyn 5UTR act -130
Cc1cc(/C=C(\C#N)C(=O)NC2CC2)c(C)[nH]1	aSyn 5UTR act -145
FC(F)(F)c1cccc(-c2nc(-c3ccncc3)no2)c1	aSyn 5UTR act -191
O=C(NC(=S)Nc1ccc2c(c1)OCO2)c1ccccc1	aSyn 5UTR act -199
O=C(CCl)Nc1cccc2ncccc12	aSyn 5UTR act -95
Fc1ccc2nc(Nc3ccccc3)sc2c1	aSyn 5UTR act -172
CCOc1ccc2[nH]c(C(=O)N/N=C/c3ccccc3OC)cc2c1	aSyn 5UTR act -116
Cc1ccc2nc(SC(C)C(=O)N3CCOCC3)[nH]c2c1 (stereo unspecified)	aSyn 5UTR act -94.4
Cc1sc2c(c1C)C(=O)NC(c1cccc(O)c1)N2 (stereo unspecified)	aSyn 5UTR act -233
Cc1cc(N/N=C/c2ccc(O)c(C)c2O)nc(-c2ccccc2O)n1	none
COc1ccccc1NC(=O)c1cnc(Nc2ccccc2OC)c2ccccc12	none
COc1cc(/C=C/C(=O)c2cccc([N+](=O)[O-])c2)cc(OC)c1OC	aSyn 5UTR act -62
O=[N+]([O-])c1cc(Cl)cc2c1nc(NCCO)c1ccccc12	aSyn 5UTR act -207
COC(=O)C(C(=O)OC)c1ccc(NC(=O)c2cccc(Cl)c2)cc1	aSyn 5UTR act -90
CC[C@@H](C(=O)[C@@H](C)[C@@H](O)[C@H](C)CCc1ccc(C)c(O)c1C(=O)O)[C@H]1O[C@](CC)([C@H]2CC[C@](O)(CC)[C@H](C)O2)C[C@@H]1C	none
Cc1ccc(C(=O)Nc2ncc(C)s2)o1	aSyn 5UTR act -119.0
Cc1ccc(SCCSc2nc(C)cc(=O)[nH]2)cc1	aSyn 5UTR act -133
O=C(N/N=C/C(Br)=C/c1ccccc1)c1ccccc1F	aSyn 5UTR act -201
Oc1ccc(-c2nccc(-c3ccc(F)cc3)n2)cc1	aSyn 5UTR act -144
CC/C(=N\NC(=O)c1csc(C)c1C)c1cccs1	aSyn 5UTR act -181.8
O=c1[nH]c2ccccc2nc1-c1cccs1	aSyn 5UTR act -152
O/N=C(/CCc1ccccc1)c1ccc2c(c1)OCCO2	aSyn 5UTR act -120
Cc1nc(-c2ccc([N+](=O)[O-])cc2)nc2[nH]ccc(=O)c12	aSyn 5UTR act -202
CCNc1nnc(-c2ccc(C)cc2)o1	aSyn 5UTR act -80
CCOC(=O)Cc1cc(=O)[nH]c(Nc2nc3ccccc3o2)n1	aSyn 5UTR act -83
